Here are results for six sequences from the supplement of paper PMC6555819.

What all share (assay): PBM binding z-score (relative to random genomic background probes); higher = stronger binding; sequences stand for … in GC…GCGATTGACAGCGTAGAATGAAGG
Assay [1] has as its system FXR:RXRa (NR concentration 270 nM, RXRa partner concentration 90 nM). In short, it runs like this: (§1)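 The probes on custom Agilent 4×180K protein-binding microarrays were double-stranded, with 34-nt variable regions bearing direct-repeat seeds, single-nucleotide variants, half-site ablations and random human genomic background sequences. Incubation lasted 1 h with ligand-free nuclear receptor dimers in PBS pH 7.4, 2% milk, 0.02% Triton X-100, 1 mM DTT, 0.2 mg/mL BSA and 0.4 mg/ml salmon testes DNA. Antibodies against each partner (one per run) detected bound dimers, and fluorescence scans were regression-normalized. Binding z-scores take the random background probes as reference.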

In assay [2] the test system is LXRa:RXRa (NR concentration 270 nM, RXRa partner concentration 90 nM). In a few lines:
as §1

The subject of assay [3] is LXRa homodimer (NR concentration 270 nM). In a few lines:
as §1

Assay [4] relates to LXRb:RXRa (NR concentration 270 nM, RXRa partner concentration 90 nM). In short, it runs like this:
as §1

The test system of assay [5] is LXRb homodimer (NR concentration 270 nM). In short, it runs like this:
as §1

The subject of assay [6] is PPARa:RXRa (NR concentration 270 nM, RXRa partner concentration 90 nM). In a few lines:
as §1

The subject of assay [7] is PPARg:RXRa (NR concentration 180 nM, RXRa partner concentration 90 nM). In short, it runs like this:
as §1

For assay [8], the system named is PPARg:RXRa 270nM:90nM, anti-RXR (NR concentration 270 nM, RXRa partner concentration 90 nM). In short, it runs like this:
as §1

Assay [9] relates to PPARg:RXRa 30nM:10nM, anti-RXR (NR concentration 30 nM, RXRa partner concentration 10 nM). In a few lines:
as §1

For assay [10], the system named is PPARg:RXRa 90nM:30nM, anti-RXR (NR concentration 90 nM, RXRa partner concentration 30 nM). In short, it runs like this:
as §1

Assay [11] relates to PPARg:RXRa DBDmut IVT, anti-RXR (DBD mutation: RXRa K156A/R161A, NR concentration 270 nM, RXRa partner concentration 90 nM). In a few lines: as §1
Assay [12] deals with PPARg:RXRa IVT, anti-PPARg (NR concentration 270 nM, RXRa partner concentration 90 nM). In short, it runs like this: as §1
For assay [13], the system named is PPARg DBDmut:RXRa IVT, anti-PPARg (DBD mutation: PPARg1 K132A/R137A, NR concentration 270 nM, RXRa partner concentration 90 nM). In a few lines:
as §1

Assay [14] deals with PPARg DBDmut IVT, anti-PPARg (DBD mutation: PPARg1 K132A/R137A, NR concentration 270 nM). In short, it runs like this: as §1
Assay [15] deals with PPARg homodimer (NR concentration 180 nM). In a few lines: as §1
The test system of assay [16] is PXR:RXRa (NR concentration 270 nM, RXRa partner concentration 90 nM). In a few lines:
as §1

For assay [17], the system named is PXR homodimer (NR concentration 270 nM). In a few lines: as §1
Assay [18] relates to RARa:RXR (NR concentration 270 nM, RXRa partner concentration 90 nM). In a few lines:
as §1

The test system of assay [19] is RARa homodimer (NR concentration 270 nM). In a few lines:
as §1

Assay [20] relates to RARb:RXRa (NR concentration 270 nM, RXRa partner concentration 90 nM). In a few lines: as §1

Turning to CCTACTGGGCCAAAAAGGTTATTGATGCCGATAA, the PBM binding z-score in assay [1] was -0.207; in assay [2], 0.612; in assay [3], 0.14; in assay [4], 1.08; in assay [5] it was -0.751; in assay [6], 2.15. Besides, the PBM binding z-score in assay [7] turned out to be 0.965; in assay [8], 1.85; in [9], 0.374; in assay [10], 1.29; in assay [11] it was 3.45; in [12] it was 2.94. For the same sequence, the PBM binding z-score in assay [13] is -0.965; in assay [14] it was -0.43; in assay [15] it was 0.601; in assay [16], 0.934; in assay [17], 0.529; in assay [18], 1.67. The PBM binding z-score in assay [19] was 0.386; in assay [20] it was 1.15.

ATATCTAGGTAAAGTTCAGTGAAAGATCGATAGA: the PBM binding z-score in [1] was determined as 1.18; in assay [2], 1.84; in assay [3], 1.43; in [4], 1.36; in assay [5], 0.639; in assay [6] it was 3.42. The PBM binding z-score in assay [7] turned out to be 5.08; in assay [8], 5.21; in assay [9], 2.95; in [10], 4.9; in assay [11], 6.18; in assay [12] it was 5.91. Also, the PBM binding z-score in assay [13] amounted to 1.87; in assay [14], 1.59; in [15], 1.46; in assay [16], 1.95; in assay [17], 1.41; in assay [18] it was 1.52. In addition, the results for the PBM binding z-score in assay [19] and in assay [20] were 1.3 and 2.74, respectively.

Regarding CATCCAAGGTCATAGGAGGTCAGTGAAGACAGAT, the PBM binding z-score in assay [1] turned out to be 7.76; in assay [2] it was 7.88; in assay [3] it was 6.67; in assay [4], 6.38; in assay [5] it was 1.99; in assay [6], 6.12. The PBM binding z-score was 6.25 in assay [7]; 6.07 in assay [8]; 3.14 in assay [9]; 4.93 in assay [10]; 3.6 in [11]; 4.75 in [12]. Also, the PBM binding z-score in [13] came to 3.02; in assay [14], 2.08; in assay [15], 5.33; in [16], 6.96; in [17], 4.63; in [18], 6.4. For the same sequence, the PBM binding z-score was 3.27 in assay [19] and 5.38 in assay [20].

In the case of CCGAGTAGGTTATGCGGCATTCAGGCAACGGTGA, the PBM binding z-score in assay [1] is -0.091; in assay [2], 0.00702; in assay [3] it was -0.177; in assay [4], -0.0522; in assay [5], -0.569; in assay [6], 0.802. Moreover, the PBM binding z-score in [7] is 0.774; in [8], 1.06; in assay [9], -0.439; in assay [10], 0.685; in assay [11], 2.82; in assay [12] it was 2.03. Also, the PBM binding z-score is -1.08 in assay [13]; -0.567 in [14]; 0.671 in assay [15]; -0.0535 in assay [16]; 0.0083 in assay [17]; 0.343 in assay [18]. Moreover, the PBM binding z-score came out at 0.296 in [19] and 0.464 in [20].

Take ACTAGCAGGCCAAGCGTCACTCAAGATTAGTCCG: the PBM binding z-score in [1] is -0.5; in [2], -0.376; in assay [3], -0.471; in [4], -0.815; in [5], -0.983; in assay [6], 0.102. Further, the PBM binding z-score in assay [7] worked out at 1.12; in assay [8], 1.84; in [9], 0.377; in assay [10] it was 1.73; in assay [11], 1.13; in [12], 0.488. Moreover, the PBM binding z-score in [13] was 0.0158; in assay [14], -0.899; in assay [15], -0.388; in assay [16] it was -0.885; in assay [17] it was -0.421; in assay [18] it was -0.946. Besides, the values for the PBM binding z-score in assay [19] and in assay [20] were -1.3 and 0.43, respectively.

Turning to AGTCAAAGTTCAGGACGAGGGAACGTAAAGCACG, the PBM binding z-score in [1] is 3.73; in [2], 3.68; in [3], 0.988; in [4] it was 1.57; in assay [5], 0.379; in assay [6], 3.05. The PBM binding z-score is 4.52 in assay [7]; 4.88 in assay [8]; 1.99 in assay [9]; 3.87 in assay [10]; -0.374 in assay [11]; 1.46 in assay [12]. The PBM binding z-score worked out at 0.293 in assay [13]; 0.513 in assay [14]; 2 in assay [15]; 2.12 in [16]; 0.898 in [17]; 2.09 in assay [18]. In addition, the PBM binding z-score in [19] came to 0.539; in [20] it was 4.2.
